About 83,000 compounds went through this panel and 20% of them were active in at least one assay; those are over-represented in the sample as a whole.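 Cells were grown in 96-well plates and exposed to the test compound at a single concentration for 48 hours; results are reported as percent growth, with values below 10 considered active.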 Unmarked numbers belong to inactive results. The source made the active and inactive calls.
What was measured:
Assay in all cases: NCI-60 one-dose screen, 48 h (100 = growth as untreated, 0 = no growth, -100 = all killed)
Conditions in all cases: 10 µM
DU-145 prostate = tested on: DU-145 prostate
K-562 leukemia = tested on: K-562 leukemia
MALME-3M melanoma = tested on: MALME-3M melanoma
MDA-MB-231 breast = tested on: MDA-MB-231 breast
RXF 393 renal = tested on: RXF 393 renal
SF-268 CNS = tested on: SF-268 CNS
SF-295 CNS = tested on: SF-295 CNS
SF-539 CNS = tested on: SF-539 CNS
M14 melanoma = tested on: M14 melanoma
HCT-15 colon = tested on: HCT-15 colon
HT29 colon = tested on: HT29 colon
SNB-75 CNS = tested on: SNB-75 CNS
SNB-19 CNS = tested on: SNB-19 CNS
U251 CNS = tested on: U251 CNS
SK-MEL-5 melanoma = tested on: SK-MEL-5 melanoma
UACC-62 melanoma = tested on: UACC-62 melanoma
LOX IMVI melanoma = tested on: LOX IMVI melanoma
SK-MEL-28 melanoma = tested on: SK-MEL-28 melanoma
PC-3 prostate = tested on: PC-3 prostate

SMILES	growth (DU-145 prostate)	growth (K-562 leukemia)	growth (MALME-3M melanoma)	growth (MDA-MB-231 breast)	growth (RXF 393 renal)	growth (SF-268 CNS)	growth (SF-295 CNS)	growth (SF-539 CNS)	growth (M14 melanoma)	growth (HCT-15 colon)	growth (HT29 colon)	growth (SNB-75 CNS)	growth (SNB-19 CNS)	growth (U251 CNS)	growth (SK-MEL-5 melanoma)	growth (UACC-62 melanoma)	growth (LOX IMVI melanoma)	growth (SK-MEL-28 melanoma)	growth (PC-3 prostate)
CCOC(=O)c1sc2ncnc(Nc3ccc(NC(=O)Nc4ccc(Cl)cc4)cc3)c2c1C	54%	83.7%	26.4%	23.8%	19.4%	72.1%	33.1%	-1.23% (active)	64.8%	33.9%	43%	17.6%	73.7%	26.3%	32.2%	78.8%	44.4%	79.5%	
Nc1nc(-c2cccnc2)nc2c1sc(=S)n2-c1ccccc1	103%	106%	112%	65.2%	100%	96%	111%	103%	106%	104%	94.6%	94.9%	95%	88.2%	98.6%	101%	93.7%	116%	
COc1cc2c3c(n([C@H]4CCOC4)c(=O)c2cc1OC)-c1cc2c(cc1C3=O)OCO2	19.8%	59.6%	78%	91.8%	41.7%	31.7%	-5.69% (active)	1% (active)	23%	56.1%	40.9%	31.9%	31.2%	11.9%	7.91% (active)	11.3%	4.78% (active)	72%	
CCNc1nc(C(F)(F)F)nc2c1sc(=S)n2-c1ccccc1	101%	103%	144%	85.1%	100%	105%	94%	101%	108%	94.7%	88.8%	99.2%	107%	93.3%	87.6%	93.9%	88.6%		
COc1ccc(/C=C/C(=O)C(=O)/C=C/c2ccc(OC)c(OC)c2)cc1OC	22.5%	7.11% (active)	54.5%	2.99% (active)	-63.3% (active)	13.2%	73.8%	6.56% (active)	-10.5% (active)	-3.56% (active)	-35.2% (active)	64.9%	33.1%	6.4% (active)	77.9%	-10.8% (active)	-66.4% (active)	-9.43% (active)	43.6%
O=C(Nc1ccc(OS(=O)(=O)c2ccccc2)cc1)C1CCCCC1	92.8%	60.6%	81.9%	73.1%	87.5%	90.2%	89.7%	80.4%	70.3%	67.7%	39.3%	95.7%	89.2%	69.6%	77.1%	89.5%	86.2%	91.7%	72.7%
COc1ccc2nc(Cl)c(Cn3nnc(Cc4ccccc4)n3)cc2c1	61.6%	32.9%	34.4%	50.7%	60.2%	51.5%	37.4%	67.5%	30.3%	36.5%	27.4%	57.1%	58%	53.2%	-47.2% (active)	35.1%	42.9%	47.5%	
COc1ccc(/C=C/c2nnc(/C=C/c3ccc(OC)c(OC)c3)o2)cc1OC	49.2%	14.8%	57.1%	17.8%	27.4%	41.9%	12.5%	-11.8% (active)	5.44% (active)	21.6%	-7.7% (active)	38.4%	14.8%	16.2%	2.81% (active)	9.17% (active)	4.41% (active)	30.6%	31.5%
COc1cc(C(=O)N2CCN(c3cc4c(cc3F)c(=O)c(C(=O)NO)cn4C3CC3)CC2)cc(OC)c1OC	104%	103%	105%	98.8%	104%	98%	103%	101%	103%	106%	105%	96.3%	100%	98.1%	101%	95%	94.1%	108%	93.6%
O=C(CN1CCN(C(=O)c2ccccc2)CC1)Nc1ccccc1SCc1ccccc1	101%	66%	86.1%	68.7%	111%	90.9%	86.9%	89.1%	79.4%	87.3%	81%	75.6%	90.7%	90.8%	56.9%	52%	73.9%	98.2%	57.9%
CNC(=O)c1cc(Oc2ccc3c(c2)sc2nc(-c4ccc(NC(=O)Nc5ccc(Cl)c(C(F)(F)F)c5)cc4)cn23)ccn1	75.5%	74.7%	83.7%	77.4%	84.6%	84.8%	76.3%	56.2%	85.5%	71.4%	67.2%	66.6%	85.7%	61.9%	86.6%	88%	76.1%	88.4%	64%
Cc1cc(CSc2ccccc2C(=O)N2CC=C(c3ccccc3)CC2)on1	107%	89.1%	95.8%	95.3%	107%	108%	99.6%	92.9%	108%	95.2%	84.2%	90.3%	104%	98.7%	97.5%	90.4%	92.1%	98.1%	82.9%
CNC(=O)c1cn2c3c(c(N4CCN(C)CC4)c(F)cc3c1=O)OC[C@@H]2C	104%	102%	106%	102%	103%	97%	98.7%	105%	106%	102%	96.2%	84.1%	106%	99.5%	101%	103%	94.8%	108%	96.2%
CN1CCc2c(sc3nc4n(-c5ccc(Cl)cc5)cnn4c(=O)c23)C1	110%	106%	97%	98.7%	122%	95.6%	102%	106%	96.8%	104%	91.1%	94.2%	107%	104%	109%	102%	97.6%	116%	
COc1ccc(C(=O)CSc2nc(-c3cc(OC)ccc3OC)cc(-c3ccc(OC)cc3)c2C#N)cc1	108%	102%	110%	102%	107%	90%	100%	86.5%	93.9%	92.1%	92.2%	90.1%	99.9%	104%	99.1%	93.7%	91.4%	101%	
COc1cc(-c2csc(NC(=O)Nc3cc(C(F)(F)F)cc(C(F)(F)F)c3)n2)cc(OC)c1OC	20.3%	17.5%	6.56% (active)	14.4%	47%	32.7%	-10.4% (active)	23%	21.9%	11.8%	7.94% (active)	34.1%	25.3%	9.2% (active)	-4.49% (active)	18.7%	6.63% (active)	17.6%	4.29% (active)
CNC(=O)c1cn(C2CC2)c2cc(N3CCN(C(=O)c4cc(OC)c(OC)c(OC)c4)CC3)c(F)cc2c1=O	104%	104%	103%	98.2%	112%	96.8%	98%	98.9%	109%	100%	99.2%	96%	96.4%	96.3%	98.3%	96.5%	94.7%	105%	89.9%

Reference: PubChem BioAssay (NCI)
